Compound activity: PubChem BioAssay, several laboratories
FAS TE block: inhibitors of human fatty acid synthase thioesterase domain | P49327 | recombinant FAS-TE, OMFH fluorogenic substrate, fluorescence endpoint | inhibition, % at 15 µM | 360,000 compounds, 0.67% hits | AID 602261;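 active = compounds whose normalised, plate-corrected inhibition of enzyme fluorescence in the single-dose primary screen is 50% or more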;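 also: 0% = DMSO with enzyme and 100% = substrate without enzyme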
FXN GAA850 act: activators of GAA850 frataxin (FXN) promoter. HEK293 lucGAA850 FXN promoter luciferase reporter, 24 h; percent of 10 µM SAHA response. activation, % at 6 µM. 360,000 compounds, 0.56% hits;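 active = activation above the average of all compounds screened plus 3 SD, cutoff fixed separately per campaign, cut at about 7.5% in these data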;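 also: 0% = DMSO wells and 100% = 10 µM SAHA wells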
SMARCA2 activ: increases SMARCA2 function in MMTV reporter cells; activation, % at 9.1 µM; 370,000 compounds, 1% hits; MG213 cells, MMTV-luciferase reporter, dexamethasone, overnight; AID 652017; in the data active = activation above about 7.8%;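 also: 0% = vehicle wells and 100% = reference activator wells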
proKLK7 act: activates the human kallikrein-7 zymogen; purified proKLK7, EDANS-DABCYL substrate fluorescence; 100% is mature enzyme control, 0% vehicle; activation, % at 7 µM; 370,000 compounds, 0.9% hits; AID 652039;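 active = activation above the mean of all tested compounds plus 3 SD, computed per campaign excluding outliers beyond control limits, cut at about 13% in these data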
Target sequence (P49862 whole entry, looked up): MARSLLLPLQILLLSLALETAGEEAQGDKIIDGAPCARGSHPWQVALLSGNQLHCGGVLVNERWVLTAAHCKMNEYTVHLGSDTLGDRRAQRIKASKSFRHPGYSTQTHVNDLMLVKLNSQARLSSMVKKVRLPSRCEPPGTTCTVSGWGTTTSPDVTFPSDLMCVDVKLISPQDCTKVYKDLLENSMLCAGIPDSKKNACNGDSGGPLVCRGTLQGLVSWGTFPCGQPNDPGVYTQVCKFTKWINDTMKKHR
SMARCA2 act conf: confirmation of SMARCA2 (BRM) function activators; 3,500 compounds, 30% hits; MG213 cells, MMTV-luciferase with dexamethasone, luminescence, overnight; MG213 cells expressing E1A, Rb sequestered; DMSO wells 0%, reference activator 100%; shares compounds with SMARCA2 activ; activation, % at 9.1 µM;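 active = activation above its plate's cutoff, the mean activation of tested wells plus 3 SD, cut at about 7.9% in these data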
VP16 Luc act: GAL4-VP16 reporter activation counter-screen; AID 686939; HEK293 GAL4-VP16 pG5luc reporter, luciferase luminescence; scaled: DMSO wells 0%, SAHA wells 100%; 3,500 compounds, 41% hits; activation, % at 9.1 µM; shares compounds with SMARCA2 activ;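 active = activation above the solvent-only control well mean plus 3 SD, averaged across control plates, cut at about 5.2% in these data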
Numbers without * were called inactive; · = no result given. Only some compounds are listed: those with a hit (about 2.9% of all), similar ones and a draw of the others.

SMILES	FAS TE block	FXN GAA850 act	SMARCA2 activ	proKLK7 act	SMARCA2 act conf	VP16 Luc act
COc1ccc(-n2nc(C(=O)NCC(=O)Nc3ccccn3)c3ccccc3c2=O)cc1Cl	-10	1	-2	0	·	·
COc1cccc2nc3c(C(=O)NCCN(C)C)cccc3cc12	-6	0	10*	1	42*	2
COc1ccc(-n2c(C)c(C)c3c(NCCO)ncnc32)cc1	-4	5	·	·	·	·
O=C(CCc1ccccc1)Nc1ccc2c(c1)OCCO2	-4	-1	8.2*	0	10*	11*
ClCc1nnc(-c2cc3c(s2)CCCC3)o1	7	-2	11*	0	-4	1
CC(C)Oc1ccccc1OCCCCn1cnc2ccccc2c1=O	-6	2	0	0	·	·
Cc1ccccc1C(=O)NC(CC(C)C)C(=O)OCc1cc(=O)n2cc(Br)ccc2n1 (centres undefined)	8	6	9.4*	0	5	8.8*
NC(=O)C(CC(=O)O)NC(=O)[C@@H]1CCCNc2c(I)cc([N+](=O)[O-])cc2C(=O)N[C@@H](CO)C(=O)N[C@@H](Cc2ccc(O)cc2)C(=O)N1 (some centres undefined)	-2	1	·	·	·	·
CC(=O)Nc1ccc2sn(-c3ccccc3)c(=O)c2c1	-7	-7	17*	0	8.8*	1
O=S(=O)(Nc1cccc(-c2ccc(N3CCCCCC3)nn2)c1)c1ccc(C(F)(F)F)cc1	39	3	4	0	·	·
Cc1ccccc1Oc1cc(-n2ncc(Cl)c(Cl)c2=O)ncn1	40	-22	11*	0	-15	2
CCC1(c2ccc(C)cc2)NC(=O)N(CC(=O)Nc2cccc(S(=O)(=O)N3CCCC3)c2)C1=O (centres undefined)	7	0	-1	0	·	·
CCN(CC)CCNc1ccnc2cc(Cl)ccc12	-6	-1	1	0	·	·
Cc1ccsc1C(=O)OCC(=O)NCCC1=CCCCC1	-1	6	8.4*	0	9.7*	5
Fc1ccc(-c2n[nH]c(=S)n2N=Cc2cccc(OCc3ccccc3)c2)cc1	·	·	9.9*	0	4	1
CC(C)CN(C(=O)C1CCCO1)C1CCS(=O)(=O)C1 (centres undefined)	-4	0	-4	0	·	·
Cc1cc2nccc(-c3ccccn3)n2n1	-6	0	1	1	·	·
CCOc1ccccc1NC(=O)c1sc2nc(C)nc(N3CCOCC3)c2c1C	9	2	-1	-1	·	·
C=CCc1ccc(OCCCCN2CCC(C)CC2)c(OC)c1	-9	3	12*	0	-6	3
CC(=O)NCc1ccc(C(=O)CCl)s1	-3	-1	9.0*	1	10*	8.0*
CCOC(=O)c1sc(=NC(=O)c2cccc(C)c2)n(C)c1C	-5	4	13*	0	5	5.9*
N#Cc1cccc(NCC(=O)Nc2ccc3c(c2)OCCO3)c1	9	6	9.8*	0	8	3
CN(C)CCO/N=C(\c1ccc(Br)cc1)c1cccnc1	-3	2	3	-1	·	·
CCOC(=O)CCc1c(C)c2ccc(OCC)c(C)c2oc1=O	·	·	-1	-1	·	·
O=C(Cc1csc(Nc2nc(=S)[nH]c3ccccc23)n1)NCc1ccc(Cl)cc1	-6	2	·	·	·	·
SMILES	FAS TE block	FXN GAA850 act	SMARCA2 activ	proKLK7 act	SMARCA2 act conf	VP16 Luc act
CNc1nnc(-c2ccc(C)cc2)c2ccccc12	-1	3	-3	0	·	·
O=C(CCCc1ccncc1)c1ccccc1	-3	1	8.2*	1	3	6.9*
CCCc1cc(C(=O)OC)c2ccccc2n1	-7	-1	8.3*	0	-2	1
COc1nc(OC)nc(N2CCC(C(=O)NC3CC3)CC2)n1	1	1	-5	0	·	·
CC1CCCCN1C(=O)c1cc(-c2ccc3c(c2)OCO3)on1 (centres undefined)	-2	5	9.2*	0	6	12*
CN(C)C(=O)N1CCN(c2nc(-c3ccccc3)cs2)CC1	2	6	11*	0	4	5.9*
CN1c2ccc(Cl)cc2C(=O)NC1c1ccc([N+](=O)[O-])s1 (centres undefined)	-1	0	-2	0	·	·
CCc1nnc2n1N=C(c1ccc(-c3cc(Cl)ccc3Cl)o1)CS2	-15	4	8.9*	-1	1	2
C[C@@H]1CCCCO[C@H](CN(C)Cc2ccc(Cl)c(Cl)c2)[C@H](C)CN([C@@H](C)CO)C(=O)c2cc(NC(=O)Nc3ccc(F)cc3)ccc2O1	29	-2	-4	-1	·	·
Cc1ccc2c(CN(C)Cc3ccccc3)cc(=O)oc2c1	4	·	11*	0	12*	11*
Cc1cc2ccccn2c1C(=O)Nc1cccc(Cl)c1	32	3	8.1*	-5	5	3
O=C(NCCC1=CCCCC1)c1ccc([N+](=O)[O-])cc1	40	3	9.5*	0	13*	12*
C[C@H](NC(=O)c1ccccc1Cl)C(=O)OCC(=O)NNC(=O)c1cccs1	-7	3	-3	1	·	·
COc1cccc2c(=O)c(C(=O)NCc3cccs3)c[nH]c12	-2	3	10*	3	17*	5.9*
CCN(CC)CCNC(=O)c1cc([N+](=O)[O-])c(N(C)C)cc1OC	-1	1	-5	0	·	·
CN(C)S(=O)(=O)n1cc(/C=C(\NC(=O)c2ccccc2)C(=O)NCCCN2CCOCC2)c2ccccc21	17	2	2	0	·	·
COC(=O)[C@]12CCCCC=C1N(Cc1ccco1)C(=O)[C@H](CC(=O)NCc1cccs1)C2	-3	·	-1	0	·	·
Cc1ccc(NC(=O)c2ccc([N+](=O)[O-])o2)cc1S(=O)(=O)N1CCOCC1	3	3	17*	0	14*	2
COc1ccc(-n2c(C)c3c(OC)cccc(=O)c3c2C)cc1	-3	0	11*	-1	-3	1
COC(=O)c1ccc2nc(NC(=O)C3CC3)sc2c1	1	4	12*	0	8.7*	5.3*
COC(=O)Nc1nc(-c2ccc(F)cc2)c(C)s1	6	3	1	0	·	·
CCN(C[C@H]1N[C@@](Cc2ccccc2)(C(=O)OC)[C@H]2C(=O)N(Cc3ccccc3)C(=O)[C@@H]12)C(=O)Nc1ccc(F)cc1	25	-7	4	0	·	·
CCNC(=O)CC1C(=O)N(c2ccc(F)cc2)C(=O)N1Cc1ccccn1 (centres undefined)	-4	0	2	0	·	·
COc1ccc(Nc2c(-c3cc4ccccc4o3)nc3nc(C)cc(C)n23)cc1	6	·	8.6*	-2	0	2
